Test results as given in paper PMC5540273 (PLoS ONE, 2017).
Like-named read-outs stand apart in the source and are kept apart here.

Columns and labels:
FLT1 = conditions: concentration: 1 μM, replicates: in singlicate; n = 1
FLT3-autoinhibited = conditions: concentration: 1 μM, replicates: in singlicate; n = 1
FLT3 = conditions: concentration: 1 μM, replicates: in singlicate; n = 1
FLT4 = conditions: concentration: 1 μM, replicates: in singlicate; n = 1
FRK = conditions: concentration: 1 μM, replicates: in singlicate; n = 1
FYN = conditions: concentration: 1 μM, replicates: in singlicate; n = 1
GAK = conditions: concentration: 1 μM, replicates: in singlicate; n = 1
GCN2(Kin.Dom.2,S808G) = tested on: T1, GCN2(Kin.Dom.2,S808G); conditions: concentration: 1 μM, replicates: in singlicate; n = 1
T1 construct: gene EIF2AK4

GRK1 = conditions: concentration: 1 μM, replicates: in singlicate; n = 1
GRK2 = tested on: T2, GRK2; conditions: concentration: 1 μM, replicates: in singlicate; n = 1
T2 construct: gene ADRBK1

GRK3 = tested on: T3, GRK3; conditions: concentration: 1 μM, replicates: in singlicate; n = 1
T3 construct: gene ADRBK2

GRK4 = conditions: concentration: 1 μM, replicates: in singlicate; n = 1
GRK7 = conditions: concentration: 1 μM, replicates: in singlicate; n = 1
GSK3A = conditions: concentration: 1 μM, replicates: in singlicate; n = 1
GSK3B = conditions: n = 1
HASPIN = tested on: T4, HASPIN; conditions: concentration: 1 μM, replicates: in singlicate; n = 1
T4 construct: gene GSG2

HCK = conditions: concentration: 1 μM, replicates: in singlicate; n = 1
HIPK1 = conditions: concentration: 1 μM, replicates: in singlicate; n = 1
HIPK2 = conditions: concentration: 1 μM, replicates: in singlicate; n = 1
HIPK3 = conditions: concentration: 1 μM, replicates: in singlicate; n = 1
[1] = concentration: 1 μM, replicates: in singlicate
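Further: KINOMEscan kinase panel screen.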

## c1ccc(-c2ccnc3[nH]ccc23)cc1 [SB-693578]
FLT1
  %Inh: 1%
FLT3-autoinhibited
  %Inh: 8%
FLT3
  %Inh: 0%
FLT4
  %Inh: 8%
FRK
  %Inh: 0%
FYN
  %Inh: 0%
GAK
  %Inh: 90%
GCN2(Kin.Dom.2,S808G)
  %Inh: 0%
GRK1
  %Inh: 6%
GRK2
  %Inh: 0%
GRK3
  %Inh: 56%
GRK4
  %Inh: 3%
GRK7
  %Inh: 0%
GSK3A
  %Inh: 22%
GSK3B; [1]
  %Inh: 13%
HASPIN
  %Inh: 60%
HCK
  %Inh: 0%
HIPK1
  %Inh: 4%
HIPK2
  %Inh: 0%
HIPK3
  %Inh: 34%

## Cn1cncc1C(=O)NC1CCN(c2ccnc(Nc3ccc(F)cc3)n2)C1 (centres unmarked) [GSK1379717]
FLT1
  %Inh: 12%
FLT3-autoinhibited
  %Inh: 1%
FLT3
  %Inh: 0%
FLT4
  %Inh: 99.1%
FRK
  %Inh: 0%
FYN
  %Inh: 42%
GAK
  %Inh: 0%
GCN2(Kin.Dom.2,S808G)
  %Inh: 0%
GRK1
  %Inh: 18%
GRK2
  %Inh: 0%
GRK3
  %Inh: 0%
GRK4
  %Inh: 0%
GRK7
  %Inh: 0%
GSK3A
  %Inh: 12%
GSK3B; [1]
  %Inh: 8%
HASPIN
  %Inh: 0%
HCK
  %Inh: 0%
HIPK1
  %Inh: 0%
HIPK2
  %Inh: 0%
HIPK3
  %Inh: 3%

## COc1cccc(C2=C(Nc3cc(Cl)c(O)c(Cl)c3)C(=O)NC2=O)c1 [SB-390767]
FLT1
  %Inh: 20%
FLT3-autoinhibited
  %Inh: 0%
FLT3
  %Inh: 0%
FLT4
  %Inh: 10%
FRK
  %Inh: 20%
FYN
  %Inh: 30%
GAK
  %Inh: 100%
GCN2(Kin.Dom.2,S808G)
  %Inh: 0%
GRK1
  %Inh: 3%
GRK2
  %Inh: 0%
GRK3
  %Inh: 28%
GRK4
  %Inh: 1%
GRK7
  %Inh: 0%
GSK3A
  %Inh: 44%
GSK3B; 1 µM
  %Inh: 33%
HASPIN
  %Inh: 0%
HCK
  %Inh: 0%
HIPK1
  %Inh: 0%
HIPK2
  %Inh: 0%
HIPK3
  %Inh: 20%

## COc1ccc(Nc2nccc(N3CCC(NC(=O)C(C)c4ccc(Cl)cc4)CC3)n2)cc1 (centres unmarked) [GSK1379812]
FLT1
  %Inh: 26%
FLT3-autoinhibited
  %Inh: 0%
FLT3
  %Inh: 0%
FLT4
  %Inh: 2%
FRK
  %Inh: 0%
FYN
  %Inh: 12%
GAK
  %Inh: 1%
GCN2(Kin.Dom.2,S808G)
  %Inh: 0%
GRK1
  %Inh: 0%
GRK2
  %Inh: 0%
GRK3
  %Inh: 8%
GRK4
  %Inh: 0%
GRK7
  %Inh: 0%
GSK3A
  %Inh: 16%
GSK3B; [1]
  %Inh: 8%
HASPIN
  %Inh: 0%
HCK
  %Inh: 0%
HIPK1
  %Inh: 0%
HIPK2
  %Inh: 0%
HIPK3
  %Inh: 15%

## CC(C)c1ccc(O)cc1Nc1ccnc2ccc(C(F)(F)F)cc12 [GW482059]
FLT1
  %Inh: 21%
FLT3-autoinhibited
  %Inh: 9%
FLT3
  %Inh: 1%
FLT4
  %Inh: 10%
FRK
  %Inh: 9%
FYN
  %Inh: 20%
GAK
  %Inh: 0%
GCN2(Kin.Dom.2,S808G)
  %Inh: 0%
GRK1
  %Inh: 0%
GRK2
  %Inh: 14%
GRK3
  %Inh: 0%
GRK4
  %Inh: 21%
GRK7
  %Inh: 0%
GSK3A
  %Inh: 19%
GSK3B; [1]
  %Inh: 0%
HASPIN
  %Inh: 3%
HCK
  %Inh: 10%
HIPK1
  %Inh: 0%
HIPK2
  %Inh: 31%
HIPK3
  %Inh: 0%

## Cc1ccc(NC(=O)Nc2ccc(Cl)c(C(F)(F)F)c2)cc1-c1ccc(C(=O)Nc2ccncc2)cc1 [GSK1398470]
FLT1
  %Inh: 23%
FLT3-autoinhibited
  %Inh: 0%
FLT3
  %Inh: 27%
FLT4
  %Inh: 0%
FRK
  %Inh: 42%
FYN
  %Inh: 44%
GAK
  %Inh: 14%
GCN2(Kin.Dom.2,S808G)
  %Inh: 15%
GRK1
  %Inh: 0%
GRK2
  %Inh: 0%
GRK3
  %Inh: 0%
GRK4
  %Inh: 10%
GRK7
  %Inh: 0%
GSK3A
  %Inh: 21%
GSK3B; [1]
  %Inh: 10%
HASPIN
  %Inh: 10%
HCK
  %Inh: 0%
HIPK1
  %Inh: 0%
HIPK2
  %Inh: 0%
HIPK3
  %Inh: 0%

## COc1nccc(-c2c(-c3ccc(F)cc3)ncn2CCCN2CCOCC2)n1 [SB-282852]
FLT1
  %Inh: 10%
FLT3-autoinhibited
  %Inh: 4%
FLT3
  %Inh: 0%
FLT4
  %Inh: 0%
FRK
  %Inh: 0%
FYN
  %Inh: 0%
GAK
  %Inh: 0%
GCN2(Kin.Dom.2,S808G)
  %Inh: 1%
GRK1
  %Inh: 29%
GRK2
  %Inh: 2%
GRK3
  %Inh: 14%
GRK4
  %Inh: 23%
GRK7
  %Inh: 37%
GSK3A
  %Inh: 17%
GSK3B; [1]
  %Inh: 10%
HASPIN
  %Inh: 0%
HCK
  %Inh: 0%
HIPK1
  %Inh: 46%
HIPK2
  %Inh: 76%
HIPK3
  %Inh: 0%

## FC(F)(F)c1ccccc1-c1cc(-c2c[nH]nc2-c2ccccn2)ccn1 [GW679396]
FLT1
  %Inh: 18%
FLT3-autoinhibited
  %Inh: 0%
FLT3
  %Inh: 0%
FLT4
  %Inh: 0%
FRK
  %Inh: 17%
FYN
  %Inh: 0%
GAK
  %Inh: 27%
GCN2(Kin.Dom.2,S808G)
  %Inh: 0%
GRK1
  %Inh: 0%
GRK2
  %Inh: 0%
GRK3
  %Inh: 14%
GRK4
  %Inh: 0%
GRK7
  %Inh: 0%
GSK3A
  %Inh: 2%
GSK3B; [1]
  %Inh: 12%
HASPIN
  %Inh: 0%
HCK
  %Inh: 0%
HIPK1
  %Inh: 0%
HIPK2
  %Inh: 0%
HIPK3
  %Inh: 17%

## COc1ccc(Nc2nccc(NCCNC(=O)Nc3cc(C)ccc3C)n2)cc1 [GSK1379899]
FLT1
  %Inh: 29%
FLT3-autoinhibited
  %Inh: 2%
FLT3
  %Inh: 0%
FLT4
  %Inh: 8%
FRK
  %Inh: 0%
FYN
  %Inh: 0%
GAK
  %Inh: 0%
GCN2(Kin.Dom.2,S808G)
  %Inh: 4%
GRK1
  %Inh: 0%
GRK2
  %Inh: 0%
GRK3
  %Inh: 0%
GRK4
  %Inh: 12%
GRK7
  %Inh: 0%
GSK3A
  %Inh: 0%
GSK3B; [1]
  %Inh: 0%
HASPIN
  %Inh: 0%
HCK
  %Inh: 78%
HIPK1
  %Inh: 0%
HIPK2
  %Inh: 0%
HIPK3
  %Inh: 0%

## COc1ccc(CSc2nnc(-c3ccc4c(c3)CCO4)o2)cc1
FLT1
  %Inh: 0%
FLT3-autoinhibited
  %Inh: 0%
FLT3
  %Inh: 0%
FLT4
  %Inh: 0%
FRK
  %Inh: 0%
FYN
  %Inh: 0%
GAK
  %Inh: 0%
GCN2(Kin.Dom.2,S808G)
  %Inh: 33%
GRK1
  %Inh: 0%
GRK2
  %Inh: 0%
GRK3
  %Inh: 3%
GRK4
  %Inh: 1%
GRK7
  %Inh: 0%
GSK3A
  %Inh: 75%
GSK3B; 1 µM
  %Inh: 0%
HASPIN
  %Inh: 42%
HCK
  %Inh: 0%
HIPK1
  %Inh: 9%
HIPK2
  %Inh: 0%
HIPK3
  %Inh: 0%
